CYP2C19 inhib = blockers of cytochrome P450 2C19 activity – biochemical, luminescence, ADME assay, primary screen; P33261; CYP2C19 Supersomes, luciferin-H EGE luminescence, 30 min; inhibition, % at 5 µM; 96,000 compounds, 21% hits;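 active means CYP2C19 inhibition above a set limit at 5 µM in the primary screen, cut at about 50% in these data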;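 further: plate controls were negative control wells for no effect and 2.5 mM tranylcypromine positive control for full effect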
Cav32 inh = Cav3.2 calcium influx blockers – cell-based, Fluo-4 calcium fluorescence, FDSS, MLSMR library, primary screen. Voltage-dependent T-type calcium channel subunit alpha-1H (Homo sapiens), O95180. Cav3.2-expressing cells; active compounds read low. B-score at 10 µM. 100,000 compounds, 4% hits. AID 449739, 2010;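 active means single-dose well whose peak fluorescence ratio is a statistical outlier from its plate by either plate-standardised score or position-corrected B-score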
CYP2C9 act = human CYP2C9 activators, primary screen, biochemical, luminescence | activation factor at 5 µM | 96,000 compounds, 1.4% hits | recombinant CYP2C9, luciferin-H conversion; active compounds read high; factor 1 = untreated enzyme, 0 = blocked;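 active means activation factor of 2 or more for CYP2C9 at a 5 µM dose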;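 further: 0 = sulfaphenazole-blocked wells and 1 = vehicle-only wells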
Target sequence (P11712 whole entry, looked up): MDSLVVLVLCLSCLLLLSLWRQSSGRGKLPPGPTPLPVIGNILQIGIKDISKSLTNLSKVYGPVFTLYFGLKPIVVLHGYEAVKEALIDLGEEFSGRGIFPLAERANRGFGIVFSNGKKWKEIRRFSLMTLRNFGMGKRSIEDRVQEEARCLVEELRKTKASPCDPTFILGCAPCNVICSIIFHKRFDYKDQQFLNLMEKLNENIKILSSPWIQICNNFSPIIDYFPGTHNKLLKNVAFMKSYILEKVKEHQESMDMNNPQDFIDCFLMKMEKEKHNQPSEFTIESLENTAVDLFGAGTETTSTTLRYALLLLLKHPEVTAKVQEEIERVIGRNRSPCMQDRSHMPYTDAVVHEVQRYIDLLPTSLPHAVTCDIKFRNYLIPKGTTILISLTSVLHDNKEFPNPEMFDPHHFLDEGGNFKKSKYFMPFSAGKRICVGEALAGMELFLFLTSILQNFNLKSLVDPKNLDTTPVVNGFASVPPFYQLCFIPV
CYP2C9 inhib = blockers of cytochrome P450 2C9 activity – biochemical, luminescence, ADME assay, primary screen | P11712 | CYP2C9 Supersomes, luciferin-H conversion | inhibition, % at 5 µM | 96,000 compounds, 20% hits;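 active means blocking of liver enzyme CYP2C9 beyond about 50% at 5 µM, limit read from the data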
CYP2C19 activ = human CYP2C19 activators, primary screen, biochemical, luminescence; Cytochrome P450 2C19 (Homo sapiens), P33261; recombinant CYP2C19, luciferin-H EGE luminescence; active compounds read high; 0 = fully inhibited enzyme, 1 = untreated enzyme; activation factor at 5 µM; 96,000 tested, under 10 active;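 active means activation factor of at least 2 at 5 µM in the primary screen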;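 further: 0 = wells with 2.5 mM tranylcypromine and 1 = vehicle-only wells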
* marks the source's active call; other numbers are inactive results. Hits are enriched below; roughly 27% of the tested compounds scored in any of these assays.

Results for O=S(=O)(Nc1ccc(S(=O)(=O)N2CCOCC2)cc1)c1ccccc1 ?
CYP2C19 inhib: 7.2; Cav32 inh: 1.59; CYP2C9 act: 0.5; CYP2C9 inhib: 46.0; CYP2C19 activ: 0.9

What do the screens show for `c1ccc(-c2nc3ccccc3nc2N2CCOCC2)cc1`?
CYP2C19 inhib: 52.4*; Cav32 inh: -0.728; CYP2C9 act: 0.8; CYP2C9 inhib: 19.9; CYP2C19 activ: 0.5

What do the screens show for `CSc1ccc2[nH]c(=O)cc(C)c2c1`?
CYP2C19 inhib: 6.7; Cav32 inh: -0.297; CYP2C9 act: 0.9; CYP2C9 inhib: 12.1; CYP2C19 activ: 0.9

How did CCC(C)(c1ccc(C(=O)OC)s1)c1ccc(C(=O)OC)s1 do in these assays?
CYP2C19 inhib: 98.2*; Cav32 inh: -0.653; CYP2C9 act: 0; CYP2C9 inhib: 97.7*; CYP2C19 activ: 0

What do the screens show for `CC(=O)Nc1ccc(S(=O)(=O)N2CCN(C(C)CCc3ccccc3)CC2)cc1` (stereo unspecified)?
CYP2C19 inhib: 49.5; Cav32 inh: 0.975; CYP2C9 act: 0.4; CYP2C9 inhib: 55.5*; CYP2C19 activ: 0.5

Results for CCC(c1nnnn1C(C)(C)C)N1CCN(C2CCCC2)CC1 (stereo unspecified) ?
CYP2C19 inhib: 8.0; Cav32 inh: 0.684; CYP2C9 act: 0.8; CYP2C9 inhib: 21.7; CYP2C19 activ: 0.9

Results for Cc1ccccc1NC(=O)Cc1cn(C)c2ccccc12 ?
CYP2C19 inhib: 44.7; Cav32 inh: -0.155; CYP2C9 act: 3*; CYP2C9 inhib: -195.8; CYP2C19 activ: 0.6

What do the screens show for `CCOC(=O)c1c(NC(=O)c2cc(C)oc2C)sc(C(=O)Nc2ccc(Cl)cc2)c1C`?
CYP2C19 inhib: 8.4; Cav32 inh: -2.84; CYP2C9 act: 0.9; CYP2C9 inhib: 13.9; CYP2C19 activ: 0.9

How did Cc1nc2c(cnn2-c2ccccc2Cl)c(=O)n1-c1ccc(C(C)C)cc1 do in these assays?
CYP2C19 inhib: 18.2; Cav32 inh: -6.22*; CYP2C9 act: 1.2; CYP2C9 inhib: -21.8; CYP2C19 activ: 0.8

What do the screens show for `COc1ccc(/C=N/OC/C(O)=C(\C#N)c2nc3ccccc3[nH]2)cc1`?
CYP2C19 inhib: 1.5; Cav32 inh: 0.897; CYP2C9 act: 1; CYP2C9 inhib: -0.4; CYP2C19 activ: 1

What do the screens show for `CN1CCN(c2ccccc2NC(=O)Cc2cn(C)c3ccccc23)CC1`?
CYP2C19 inhib: 3.2; Cav32 inh: -1.06; CYP2C9 act: 0.9; CYP2C9 inhib: 6.8; CYP2C19 activ: 1

Results for O=C(NC1(C(F)(F)F)NC(=O)N(C2CCCC2)C1=O)C1CC1 (stereo unspecified) ?
CYP2C19 inhib: 4.1; Cav32 inh: -0.217; CYP2C9 act: 1.1; CYP2C9 inhib: -8.4; CYP2C19 activ: 1

What do the screens show for `CN1C(=O)CSc2ccc(NC(=O)NCc3cccnc3)cc21`?
CYP2C19 inhib: 56.4*; Cav32 inh: -0.189; CYP2C9 act: 0.3; CYP2C9 inhib: 71.5*; CYP2C19 activ: 0.4

Results for COc1ccc(NC(=O)CSc2nnc(Cc3cccn3C)n2-c2ccc(F)cc2)cc1 ?
CYP2C19 inhib: 15.5; Cav32 inh: -2.89; CYP2C9 act: 0.7; CYP2C9 inhib: 34.0; CYP2C19 activ: 0.8

Results for COC(=O)c1ccc(N2C(=O)CC(Sc3n[nH]c(C)n3)C2=O)cc1 (stereo unspecified) ?
CYP2C19 inhib: 7.9; Cav32 inh: 0.571; CYP2C9 act: 1; CYP2C9 inhib: 4.9; CYP2C19 activ: 0.9

How did O=C(Nc1ccccc1N1CCOCC1)c1ccccc1NS(=O)(=O)c1ccc(F)cc1 do in these assays?
CYP2C19 inhib: 58.2*; CYP2C9 act: 0.2; CYP2C9 inhib: 77.8*; CYP2C19 activ: 0.4

Results for Cc1cc(N2CCC(C(=O)NCC3CC3)CC2)nc(-c2ccccc2)n1 ?
CYP2C19 inhib: 72.9*; Cav32 inh: 1.05; CYP2C9 act: 0.4; CYP2C9 inhib: 61.5*; CYP2C19 activ: 0.3

What do the screens show for `CC[C@]1(O)CC2CN(CCc3c([nH]c4ccccc34)[C@@](C(=O)OC)(c3cc4c(cc3OC)N(C)[C@H]3[C@@](O)(C(N)=O)[C@H](O)[C@]5(CC)C=CCN6CC[C@]43[C@@H]65)C2)C1` (stereo partly specified)?
Cav32 inh: -0.355

What do the screens show for `CSc1nc2nc(C(F)(F)F)cc(-c3ccccc3)n2n1`?
CYP2C19 inhib: 27.4; Cav32 inh: 0.913; CYP2C9 act: 0.4; CYP2C9 inhib: 61.6*; CYP2C19 activ: 0.7

Results for Brc1ccccc1-c1nnc2sc(-c3ccc4c(c3)OCCO4)nn12 ?
CYP2C19 inhib: 74.4*; Cav32 inh: -3.98; CYP2C9 act: 0; CYP2C9 inhib: 96.5*; CYP2C19 activ: 0.3

How did O=C(NCc1cccc(Br)c1)C1CC(c2ccc(C(F)(F)F)cc2)=NO1 (stereo unspecified) do in these assays?
Cav32 inh: -1.24

How did COC(=O)c1cc(OC)c(OC)cc1NC(=S)N1CCN(c2ccccc2)CC1 do in these assays?
CYP2C19 inhib: 99.9*; Cav32 inh: 0.0866; CYP2C9 act: 0.5; CYP2C9 inhib: 53.8*; CYP2C19 activ: 0

What do the screens show for `CN(C)CCN1C(=O)c2oc3ccc(Cl)cc3c(=O)c2C1c1cccc(Br)c1` (stereo unspecified)?
CYP2C19 inhib: 6.9; Cav32 inh: -0.101; CYP2C9 act: 0.7; CYP2C9 inhib: 28.0; CYP2C19 activ: 0.9

What do the screens show for `Cc1ccc(-c2nnc(SCC(=O)N3CCOCC3)nc2-c2ccc(C)cc2)cc1`?
CYP2C19 inhib: 13.7; Cav32 inh: -0.1; CYP2C9 act: 0.7; CYP2C9 inhib: 32.6; CYP2C19 activ: 0.9

What do the screens show for `O=C(CCCNC(=O)/C(=C\c1ccc(F)cc1)NC(=O)c1ccccc1)OCc1ccccc1`?
CYP2C19 inhib: 63.1*; Cav32 inh: -2.59; CYP2C9 act: 0.5; CYP2C9 inhib: 45.9; CYP2C19 activ: 0.4

Results for O=S(=O)(Nc1ccccc1N1CCCCC1)c1ccc(Cl)s1 ?
CYP2C19 inhib: 56.6*; Cav32 inh: 0.0503; CYP2C9 act: 0.9; CYP2C9 inhib: 11.9; CYP2C19 activ: 0.4

What do the screens show for `CCCn1cc(S(=O)(=O)CC(=O)Nc2ccc(OCC)cc2)c2ccccc21`?
CYP2C19 inhib: 24.4; Cav32 inh: -0.854; CYP2C9 act: 0.7; CYP2C9 inhib: 30.3; CYP2C19 activ: 0.8

What do the screens show for `COc1ccc(C)cc1NC(=O)C1CCCN1S(=O)(=O)c1ccc2c(c1)CCC(=O)N2` (stereo unspecified)?
CYP2C19 inhib: 38.9; Cav32 inh: 0.388; CYP2C9 act: 1.6; CYP2C9 inhib: -60.1; CYP2C19 activ: 0.6

How did CN(C)S(=O)(=O)N1CCC(C(=O)O)(c2ccccc2)CC1 do in these assays?
CYP2C19 inhib: -17.6; Cav32 inh: -0.0932; CYP2C9 act: 1; CYP2C9 inhib: -1.1; CYP2C19 activ: 1.2

Results for COc1ccc(S(=O)(=O)Nc2ccccc2C(=O)NC(C)C)cc1OC ?
CYP2C19 inhib: 80.9*; Cav32 inh: 0.0888; CYP2C9 act: 1.5; CYP2C9 inhib: -54.1; CYP2C19 activ: 0.2

Bioassay records from PubChem BioAssay.
